Screening results (PubChem BioAssay)
GDH-TPI inh: GDH-TPI coupling enzyme inhibitors, primary screen, artefact control for M. tuberculosis FBA inhibitor project, biochemical, absorbance, full deck; 360,000 compounds, 1.2% hits; AID 588335, 2011; inhibition, % at 4.8 µM; GDH-TPI coupled enzyme counterscreen, NADH absorbance; in the data active = inhibition above about 30%;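 also: 0% = DMSO wells and 100% = wells lacking the enzyme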
Bead autofluor: compound fluorescence in toxin protease inhibitor counterscreen | compound autofluorescence counterscreen, microsphere flow cytometry; hits give high values | fluorescence intensity (concentration not given with the values) | 360,000 compounds, 3.1% hits | AID 624483; in the data active = fluorescence intensity above about 16000; inconclusive = no clear call, values can overlap the other calls
BoNT-A LC inh2: BoNT/A light chain protease inhibitors, primary screen, biochemical, flow cytometry, MLPCN library; Botulinum neurotoxin type A light chain protease (Clostridium botulinum A str. ATCC 3502); multiplex microsphere protease substrate cleavage; inhibition, % at 10 µM; 360,000 compounds, 0.17% hits; also: plate controls were buffer without enzyme for full effect and enzyme alone for no effect
Mtb FBA inh: Mtb FBA enzyme inhibitors, primary screen, biochemical, fluorescence, strain H37Rv; 360,000 compounds, 2.3% hits; purified M. tuberculosis FBA, fluorescence read-out; inhibition, % at 1 µM; in the data active = inhibition above about 27%;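 also: 0% = vehicle and 100% = reference inhibitor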
BoNT F protease: BoNT/F light chain protease inhibitors, primary screen, biochemical, flow cytometry, MLPCN library; Botulinum neurotoxin type F light chain protease (Clostridium botulinum); Multiplex microsphere protease cleavage assay; inhibition, % at 10 µM; 360,000 compounds, 0.22% hits; AID 588497, 2011; in the data active = inhibition above about 35%, passing the limit was not always enough; inconclusive = no clear call, values can overlap the other calls; also: plate controls were buffer without enzyme for full effect and enzyme alone for no effect
Anthrax LF inh2: Bacillus anthracis LF protease inhibitors, primary screen, biochemical, multiplex microsphere, MLPCN library; 360,000 compounds, 0.12% hits; multiplex microsphere protease cleavage assay; inhibition, % at 10 µM; also: plate controls were buffer without enzyme for full effect and enzyme alone for no effect
Target sequence (P15917 whole entry, looked up): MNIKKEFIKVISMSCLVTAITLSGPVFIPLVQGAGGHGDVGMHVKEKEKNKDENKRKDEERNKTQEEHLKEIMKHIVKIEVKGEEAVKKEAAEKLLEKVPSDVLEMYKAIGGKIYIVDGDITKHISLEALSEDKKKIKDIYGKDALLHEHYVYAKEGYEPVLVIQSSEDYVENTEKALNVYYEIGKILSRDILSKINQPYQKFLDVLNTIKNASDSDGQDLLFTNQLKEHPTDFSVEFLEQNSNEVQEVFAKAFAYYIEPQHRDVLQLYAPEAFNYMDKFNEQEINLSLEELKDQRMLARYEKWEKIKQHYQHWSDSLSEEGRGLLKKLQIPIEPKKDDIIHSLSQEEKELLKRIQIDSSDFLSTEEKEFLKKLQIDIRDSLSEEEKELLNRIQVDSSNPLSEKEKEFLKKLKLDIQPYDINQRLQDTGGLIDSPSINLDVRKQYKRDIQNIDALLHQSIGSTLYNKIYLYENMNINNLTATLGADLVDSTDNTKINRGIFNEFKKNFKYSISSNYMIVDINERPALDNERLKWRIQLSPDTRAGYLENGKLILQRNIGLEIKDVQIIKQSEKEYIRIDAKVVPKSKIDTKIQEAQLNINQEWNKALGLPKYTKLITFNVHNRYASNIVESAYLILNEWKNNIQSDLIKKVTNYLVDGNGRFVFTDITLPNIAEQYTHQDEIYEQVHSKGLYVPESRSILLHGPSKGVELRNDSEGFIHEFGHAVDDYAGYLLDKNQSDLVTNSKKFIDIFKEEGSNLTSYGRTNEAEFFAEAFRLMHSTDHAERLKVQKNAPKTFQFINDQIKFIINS
Active calls of the source: *; ? = inconclusive; . = not tested or not shown; + = active, no number. Sampled rows, rich in hits. Any-hit rate of the full collection: about 6.7%. Rule as the data show it, unless noted: active = inhibition above about 30%; inconclusive = no clear call, values can overlap the other calls; inactive = below that.

SMILES | GDH-TPI inh | Bead autofluor | BoNT-A LC inh2 | Mtb FBA inh | BoNT F protease | Anthrax LF inh2
O=C(C1CC1)N1CCC(c2nc(-c3ccc(S(=O)(=O)N4CCCC4)cc3)no2)CC1 | 9 | 5669 | 1 | 4 | 0 | 0
COc1cc(C(=O)N/N=C/c2ccsc2C)cc(OC)c1OC | 37* | 2314 | -1 | -1 | -2 | -3
Clc1ccc2[nH]c(-c3ccccc3)cc2c1 | 6 | 2226 | 0 | 9 | 16 | -2
Cc1ccc(C(=O)Nc2ccc(C(=O)/C=C/c3cccs3)cc2)cc1 | 18 | 6997 | 1 | 0 | -1 | 8
CC(NC(=O)COC(=O)C1CSC2(C)CCC(=O)N12)C12CC3CC(CC(C3)C1)C2 (stereo not drawn) | -3 | 3241 | 0 | 4 | -2 | -2
O=C(c1cccc(F)c1)N1CCN(c2cc(N3CCCCC3)c(F)cc2[N+](=O)[O-])CC1 | -1 | 20200* | 3 | -7 | 1 | 1
O=C(Nc1ccccc1C(F)(F)F)c1cc(S(=O)(=O)N2CCC3(CC2)OCCO3)ccc1F | 6 | 23758* | -1 | -5 | -1 | -1
Cc1[nH]nc2c1C(c1ccc(N(C)C)cc1)C1=C(CC(C)(C)CC1=O)N2 (stereo not drawn) | 0 | 4159 | 0 | -1 | 0 | 0
CC(C)C(=O)Nc1ccc(-c2nc3ncccc3o2)cc1 | 41* | 3954 | 2 | + | ? | -15
c1coc(Cn2c(SCc3nc4ccccc4[nH]3)nnc2-c2cccs2)c1 | -5 | 18667* | 2 | 2 | 3 | 1
COc1ccc(CNC(=O)CN(C(=O)Cn2nnc(-c3ccccc3F)n2)c2ccc(C)cc2)cc1 | -4 | 4256 | 1 | -2 | 9 | 6
O=C(Nc1ccc(-c2nc3ccccc3[nH]2)cc1)c1c(F)c(F)c(F)c(F)c1F | 7 | 2617 | 0 | 2 | 2 | 2
CN(C(=S)Nc1ccccc1F)C1(c2ccccc2Cl)CCCCC1=O (stereo not drawn) | -10 | 20195* | -1 | 1 | -4 | -5
Cc1c2c(nc3c(C(=O)NC4CCCC4)cnn13)CCCC2 | 18 | 16888* | -2 | 21 | -4 | -5
CCOc1ccc(N2CC(=O)N/C2=N\c2nc(C)cc(C)n2)cc1 | 3 | 3028 | -1 | 4 | -17 | -1
COc1cc(/C=N/NC(=O)c2ccc3nc[nH]c3c2)ccc1O | 59* | 4978 | -2 | 0 | -13 | -4
CCOC(=O)N1CCN(C2=C(NS(=O)(=O)c3ccc(C)cc3)C(=O)c3ccccc3C2=O)CC1 | 12 | 5134 | 0 | 1 | -5 | 5
NC(=S)N/N=C/c1ccc(/C=N/NC(N)=S)cc1 | 111* | 6217 | -3 | -1 | -12 | -2
COC(=O)c1ccc(C(=O)NC2CCCc3c2cnn3-c2ccccc2F)nc1 (stereo not drawn) | 2 | 4560 | -1 | 0 | -3 | -1
Cc1ccc(-c2nnc(-c3ccncc3)n2-c2ccc(C)cc2)cc1 | 5 | 21828* | ? | 2 | 0 | -2
CN(C)C(CNc1ncnc2sccc12)c1cccs1 (stereo not drawn) | 1 | 3366 | 1 | 4 | -2 | -1
COCCN1CSC(=S)N(Cc2ccco2)C1 | -7 | 21084* | 4 | -3 | 6 | 0
Cn1c(=S)[nH]c2c(c1=O)C(C)(C)Cc1ccccc1-2 | 11 | 3349 | 0 | 4 | 1 | -1
O=C(c1ccc(C(F)(F)F)cc1)N(CCCn1ccnc1)C(c1ccccn1)c1nc2ccccc2[nH]1 (stereo not drawn) | . | 5541 | 0 | -3 | -8 | -1
CCCCCCN=CC1=C(O)CC(C)(C)CC1=O | 10 | 3660 | -1 | 2 | -17 | -6
SMILES | GDH-TPI inh | Bead autofluor | BoNT-A LC inh2 | Mtb FBA inh | BoNT F protease | Anthrax LF inh2
CCCCS/C(=C(/C#N)C(N)=O)c1cc2c([nH]1)CCCC2 | 16 | 22456* | ? | -9 | 0 | -3
O=C(NC1CCCCC1)c1ccccc1C(F)(F)F | -2 | 4262 | 1 | -1 | 15 | -3
COc1cccc(C2NC(=S)NC3=C2CCc2ccccc23)c1 (stereo not drawn) | 9 | 2009 | -1 | 1 | -11 | -1
CCN1C(=O)c2ccc(C(=O)NCc3ccc4c(c3)OCO4)cc2C1=O | 7 | 16137* | 0 | 0 | -2 | -2
Cc1ccccc1-n1nnnc1-c1ccccc1 | 1 | 23616* | -3 | -1 | -2 | -2
Cc1cccc2c1NC(=O)/C2=C\C(=O)c1cccs1 | 24 | 23425* | ? | -6 | -5 | -2
CCOc1cccc(-c2nn3c(-c4ccco4)nnc3s2)c1 | 9 | 23209* | 0 | 1 | 2 | 0
CC(Sc1nc2ccccc2o1)C(=O)O (stereo not drawn) | 2 | 20941* | -2 | 0 | -2 | -1
COc1ccc(-c2cc(NC=O)c3ncc(-c4cccc(C(F)(F)F)c4)n3c2)c(OC)c1 | 1 | 3543 | 0 | 0 | 0 | 1
COC1=C(OC)C(=O)C(Sc2ccc3ccccc3c2)=CC1=O | 3 | 3485 | 2 | -2 | -4 | -17
CCn1c(=O)c2cc(C(=O)N(C)c3cc(C)ccc3OC)sc2c2ccccc21 | 32* | 3544 | -1 | 7 | 6 | -10
CCCC/C(=N/O)c1c(C)[nH]c2ccccc12 | 0 | 4297 | -1 | 4 | -6 | -1
O=C(Cn1cncn1)NCc1cccc2ccccc12 | 0 | 22835* | ? | -1 | 1 | -2
Cc1cc(Sc2nccn2C)ncc1[N+](=O)[O-] | 10 | 2590 | 0 | -3 | -3 | 1
O=C(Cc1ccc2c(c1)OCCO2)Nc1cccc(S(=O)(=O)N2CCOCC2)c1 | 5 | ? | 0 | -3 | -1 | -2
O=C(CC(=O)c1ccccc1O)c1cccc(F)c1 | 11 | 2042 | 0 | 4 | -10 | -3
O=C1OCCN1C(=O)[C@H]1[C@H](c2ccc(F)cc2)C(c2ccccc2)=NN1c1ccccc1 | 10 | 3923 | -1 | 13 | -4 | -13
CCOc1cc(C(=O)NCc2ccncc2)cc(OCC)c1OCC | -7 | 19468* | 1 | -1 | -2 | -2
Cc1cc(=O)n2[nH]c(C)c(-c3ccccc3)c2n1 | 3 | 2772 | 0 | 15 | -2 | -2
Cc1ccccc1NC(=O)C1CC(Cl)=CCC1C(=O)O (stereo not drawn) | -5 | 21780* | 2 | -1 | -1 | -9
Cc1nc(NC(=O)c2cc3c(s2)CCCCC3)sc1C(=O)N(C)C | 16 | 10711 | 0 | -1 | 9 | 0
C=CCSCC1Nc2cc(Cl)c(S(N)(=O)=O)cc2S(=O)(=O)N1 (stereo not drawn) | 2 | 5052 | 0 | -4 | 11 | -6
